Assay outcomes from PubChem BioAssay.
NS1 function inh – blocks influenza NS1 protein function; AID 2326; hit rate 0.4% among 270,000; Potency, µM (titrated, usually from 46.1 µM), inactives show top-dose activity, positive = more growth; calls by dose curve; note: actives are rising curves; nearly all actives have a fitted effect of over 50% in size
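S. cerevisiae expressing influenza A NS1, grown in glucose, washed, then diluted 1:100 into pH 6.0 -URA galactose medium with 23 nl compound. Growth recovery read as OD600; NS1-free strain serves as control.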
LmPK inhibitor – blocks Leishmania mexicana pyruvate kinase activity; purified LmPK, Kinase-Glo ATP luminescence, 1 h; Potency, µM (titrated, usually from 57.5 µM), for inactives: top-dose activity change, negative = inhibition, actives largely listed as inhibitors; Q27686; hit rate 0.37% among 290,000; note: % is set by controls: 0 for no effect and ±100 for the full control effect
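In 50 mM imidazole pH 7.2 with 7 mM MgCl2, LmPK (0.1 nM) turned over PEP (0.5 mM) and ADP (0.1 mM) for 1 h at room temperature. Luciferase read-out of ATP.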
Giardia FBPA inh-1 – inhibitors of Giardia lamblia fructose-1,6-bisphosphate aldolase; purified Giardia FBPA; Potency, µM (doses to about 59.6 µM), without a hit: at the highest dose activity, negative = inhibition, actives largely listed as inhibitors; AID 2451; hit rate 0.71% among 290,000; note: % is set by controls: 0 for no effect and ±100 for the full control effect; nearly all actives have a fitted effect of over 55% in size
Target sequence (A8B2U2 whole entry, looked up): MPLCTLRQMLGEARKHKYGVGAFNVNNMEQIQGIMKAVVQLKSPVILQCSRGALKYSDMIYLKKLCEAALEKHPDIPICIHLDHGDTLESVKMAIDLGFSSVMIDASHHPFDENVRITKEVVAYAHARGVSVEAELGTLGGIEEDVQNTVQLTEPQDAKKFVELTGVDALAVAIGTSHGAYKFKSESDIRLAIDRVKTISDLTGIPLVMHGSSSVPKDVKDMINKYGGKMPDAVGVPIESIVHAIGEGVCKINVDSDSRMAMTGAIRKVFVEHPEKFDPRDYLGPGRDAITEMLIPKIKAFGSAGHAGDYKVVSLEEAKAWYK
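Giardia FBPA (40 nM reagent) was preincubated 10 min at RT with compound (up to 57.5 uM final), then substrate plus GAPDH/TPI/NAD/arsenate coupling system with diaphorase/resazurin was added; resorufin fluorescence (525/598 nm) was read after 20 min.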
Tb PYK inh – T. brucei pyruvate kinase inhibition; Q57TT1; TbPYK enzyme, Kinase-Glo Plus ATP luminescence, 45 min; Potency, µM (series often up to 76.8 µM), for inactives: at the highest dose activity, negative = inhibition, usual class: inhibitors; hit rate 0.12% among 410,000; AID 624173; note: % is set by controls: 0 for no effect and ±100 for the full control effect; nearly all actives have a fitted effect of over 50% in size
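Activity of T. brucei pyruvate kinase was followed by Kinase-Glo Plus luminescence after the enzyme reacted 45 min at room temperature with 130 uM ADP (final) and substrate. Test compounds were added before ADP at multiple concentrations.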
Sm TGR block – blocks Schistosoma mansoni thioredoxin glutathione reductase; Q962Y6; purified TGR, DTNB reduction, TNB absorbance 405 nm; Potency, µM (highest dose often 114 µM), for inactives: at the top dose activity change, negative = inhibition, usual class: inhibitors; hit rate 3% among 360,000; note: % is set by controls: 0 for no effect and ±100 for the full control effect; nearly all actives have a fitted effect of over 60% in size
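TGR 20 nM + NADPH 100 uM (dispensed conc.), cpd preinc 15 min RT; start with NADPH (500 uM addition) then DTNB (15 mM addition). Kinetic TNB absorbance, 405 nm filter. Four-parameter Hill fit across titration.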
RE007 growth inh – less growth of the S. pombe RE007 Vpr strain. S. pombe RE007 Vpr strain, BacTiter-Glo ATP luminescence, 24 h. AID 651644. Potency, µM (doses to about 92.2 µM), for inactives: at the highest dose activity change, negative = less growth, most hits filed as inhibitors. hit rate 0.21% among 360,000; active = well fitted falling curve with a large enough effect; inconclusive = small, poorly fitted or top-dose-only effect; inactive = no such curve, though single readings can be large or run the other way; note: % is set by controls: 0 for no effect and ±100 for the full control effect; nearly all actives have a fitted effect of over 50% in size
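Fission yeast RE007 carrying one integrated HIV-1 vpr copy, seeded at OD 0.01 in PMG+AL medium with 23 nL pinned compound. Grown 24 h at 30 degrees; viability read by BacTiter-Glo luminescence after 5 min.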
Giardia growth – Giardia lamblia growth inhibition; shares compounds with Giardia FBPA inh-1; Giardia lamblia trophozoite growth inhibition; Potency, µM (doses to about 57.5 µM), without a hit: top-dose activity change, negative = inhibition, hits mostly inhibitors; hit rate 5% among 1,500;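 note: trophozoites exposed to compound for 48 h at 37 °C; % is set by controls: 0 for no effect and ±100 for the full control effect; nearly all actives have a fitted effect of over 70% in size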
Mammalian tox – toxic to mammalian cells in Giardia aldolase counter-screen. shares compounds with Giardia FBPA inh-1. mammalian cell viability counter-screen, qHTS. Potency, µM (doses to about 57.5 µM), for the others: at the highest dose viability change, negative = toxicity, most hits filed as inhibitors. hit rate 4% among 1,500. AID 2786;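 note: Chinese hamster ovary cells used as mammalian cytotoxicity surrogate; viability measured as cellular ATP by luminescence; compound exposure lasted 48 h before reading; % is set by controls: 0 for no effect and ±100 for the full control effect; nearly all actives have a fitted effect of over 60% in size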
Giardia FBPA inh-2 – confirmation of Giardia fructose-bisphosphate aldolase inhibitors | hit rate 5% among 1,500 | purified Giardia aldolase enzyme activity, qHTS | shares compounds with Giardia FBPA inh-1 | Potency, µM (titrated, usually from 57.5 µM), for the others: top-dose activity change, negative = inhibition, actives largely listed as inhibitors; note: % is set by controls: 0 for no effect and ±100 for the full control effect; nearly all actives have a fitted effect of over 45% in size
Rabbit FBPA inh – selectivity test for Giardia aldolase inhibitors: rabbit aldolase; shares compounds with Giardia FBPA inh-1; Rabbit muscle FBPA enzyme inhibition, selectivity counter-screen; Potency, µM (top dose mostly 57.5 µM), for inactives: at the top dose activity, negative = inhibition, actives largely listed as inhibitors; hit rate 4% among 1,500; note: % is set by controls: 0 for no effect and ±100 for the full control effect; nearly all actives have a fitted effect of over 60% in size
Target sequence (P00883 whole entry, looked up): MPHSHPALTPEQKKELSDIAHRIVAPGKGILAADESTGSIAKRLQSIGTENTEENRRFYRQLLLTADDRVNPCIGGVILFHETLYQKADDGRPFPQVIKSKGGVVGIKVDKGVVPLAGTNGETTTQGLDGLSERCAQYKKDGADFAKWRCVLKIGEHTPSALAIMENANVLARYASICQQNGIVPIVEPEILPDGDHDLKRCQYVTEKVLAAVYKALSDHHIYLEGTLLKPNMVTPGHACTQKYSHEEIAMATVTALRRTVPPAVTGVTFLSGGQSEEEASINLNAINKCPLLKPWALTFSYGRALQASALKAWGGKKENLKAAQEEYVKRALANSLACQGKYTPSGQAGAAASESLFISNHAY
GAPDH coupling – GAPDH inhibition flagged for Giardia aldolase hits | GAPDH coupling enzyme counterscreen, biochemical, qHTS | shares compounds with Giardia FBPA inh-1 | hit rate 6% among 1,500 | Potency, µM (titrated, usually from 57.5 µM), inactives show at the top dose activity change, negative = inhibition, most hits filed as inhibitors | AID 2795; note: % is set by controls: 0 for no effect and ±100 for the full control effect; nearly all actives have a fitted effect of over 55% in size
* hit, by the source's call; ? = inconclusive; . = not tested or not shown; [ ] = another dose, or the depositor's remark. Rows were chosen to be rich in hits. Some 3.5% of all compounds tested hit in one or more screens of this group. Unless noted, calls come from the whole dose curve; as a rule, active = well fitted curve in the direction sought with a large enough effect; inconclusive = small, poorly fitted or top-dose-only effect, or another doubt; inactive = no such curve, though single readings can be large; an effect the other way counts as inactive or inconclusive. Potency is the fitted concentration of half-maximal effect.

SMILES | NS1 function inh | LmPK inhibitor | Giardia FBPA inh-1 | Tb PYK inh | Sm TGR block | RE007 growth inh | Giardia growth | Mammalian tox | Giardia FBPA inh-2 | Rabbit FBPA inh | GAPDH coupling
O=C(Nn1cc(C(=O)Nc2ccc(F)cc2F)c2ccccc2c1=O)c1cnccn1 | . | 2% | 18µM* | -1% | 2% | -6% | ? | -9% | -9% | 1% | -17%
CCN(CC)S(=O)(=O)c1ccc(C(=O)Nc2nnc(COC)o2)cc1 | . | 7% | 18µM* | 0% | 5% | 3% | 9% | 16% | 6% | 18% | 19%
Cc1cc(C(=O)CSc2cccc[n+]2[O-])c(C)n1-c1ccc(Br)cc1 | . | 7% | -4% | . | -1% | . | . | . | . | . | .
CC[N+](CC)(CC)CCOC(=O)C(C1CCCC1)C1CCCC1 | . | . | . | -2% | . | . | . | . | . | . | .
COCc1cc(=O)[nH]c(Nc2nc3ccccc3o2)n1 | -36% | -6% | 10µM* | 1% | 4% | -9% | -11%[38.3 µM] | ? | 18% | -3% | ?
CCn1ncc(-c2ccnc3cc(C(=O)O)nn23)c1C | . | -6% | 16µM* | 2% | 8% | -23% | 23% | 25% | -2% | -4% | -2%
O=C(CSc1nccn1Cc1ccc(Cl)cc1)NC1CCCC1 | . | . | . | -10% | -2% | . | . | . | . | . | .
Cn1c2nc3ccccc3c-2nc2ccccc21 | . | . | . | -15% | . | -24% | . | . | . | . | .
Cc1cccc(-n2c(C)n[nH]c2=S)c1C | 18% | ? | ? | ? | 2% | 7% | . | . | . | . | .
CCOc1ccc(S(=O)(=O)N2CCCCC2)cc1NS(=O)(=O)c1cccs1 | . | . | . | 3% | 0% | 3% | . | . | . | . | .
CC(C)C(=O)Nc1nnc(S(=O)(=O)N(C)Cc2ccc(F)cc2)s1 | . | . | . | -2%[15.4 µM] | 2% | . | . | . | . | . | .
CCN(CC)S(=O)(=O)c1ccc(C(=O)Nc2nnc(-c3ccco3)o2)cc1 | . | -2%[11.5 µM] | ? | 4% | 4% | 7% | . | . | . | . | .
CN(CC(=O)NCc1ccccc1)Cc1cccc(F)c1 | -6% | -14% | 10µM* | 2% | 1% | -7% | -30% | 3% | 13% | 2% | 9%
Cc1cccnc1NC(=S)NC(=O)c1cncc(Br)c1 | 3% | -8% | 10µM* | 10% | 39% | 0% | -2%[38.3 µM] | -8% | 0% | -6% | -1%
O=C(C1CCCN(Cc2ccc(Cl)cc2)C1)N1CCCCC1 (stereo not drawn) | 0% | -2% | ? | 2% | 6% | -8% | . | . | . | . | .
COc1ccc2[nH]c(=O)c(CN(Cc3nnnn3Cc3ccccc3)CC3CCCO3)cc2c1 (stereo not drawn) | -19% | 1% | -12% | -1% | 0% | 15% | . | . | . | . | .
CCCCOc1ccc(OCCCN2CCOCC2)cc1 | -20% | -2% | -5% | -4% | 0% | 2% | . | . | . | . | .
O=C(O)CC1OCC=C2CN3CCC45C6=CC(=O)C(=O)C([N+](=O)[O-])=C6NC4C1C2CC35 (stereo not drawn) | 4% | -12% | 1.3µM* | 1% | ? | -4% | 13µM* | -11% | 4.5µM* | 8.9µM* | 4µM*
Nc1c(/C=C2/C=CC(=O)C(O)=C2)c(=O)nc2sc(CC(=O)N3CCCC3)nn12 | 26% | 4% | 7.9µM* | 0% | -14% | 7% | 0% | 6% | -18% | ? | 0%
COCc1cc(C)nc2sc3c(c12)NC(c1ccc(NC(C)=O)cc1)N(c1ccc(C)cc1)C3=O (stereo not drawn) | . | . | . | 0% | -9% | . | . | . | . | . | .
CC(/C=C1\SC(=S)N(NS(=O)(=O)c2ccc(C)cc2)C1=O)=C\c1ccccc1 | -14% | 4% | -9% | 1% | -19% | 1% | . | . | . | . | .
CCOC(=O)c1cc(S(=O)(=O)NCc2cccc(Cl)c2)[nH]n1 | . | . | . | -4% | -13% | . | . | . | . | . | .
CN(C)S(=O)(=O)c1ccc(NC(=S)NC(=O)c2ccc(Br)o2)cc1 | . | -6% | 16µM* | . | ? | . | 3%[10.4 µM] | -8% | 1% | 7% | 15%
Cc1ccsc1C1C(C#N)=C(N)OC2=C1C(=O)CCC2 (stereo not drawn) | 0% | -6% | 18µM* | -4% | -2%[57.1 µM] | -7% | 37% | 17% | -27% | -30% | ?
Cc1ccc(Cl)cc1N1CCN(C(=O)C2CCN(S(=O)(=O)c3c(C)noc3/C=C/c3ccccc3F)CC2)CC1 | . | . | . | 0% | 5% | . | . | . | . | . | .
Cc1ccc(-c2cc(-c3coc4ccc(Cl)cc4c3=O)c3c(n2)-c2ccccc2OC3)cc1 | . | . | . | -6% | 1% | . | . | . | . | . | .
Cc1ccc(/C(=N/Nc2ncnc3ccccc23)C(=O)O)cc1 | 24% | -5% | 14µM* | -2% | -20% | -7% | 16% | -1% | 8% | -12% | -4%
O=c1[nH]c(=S)[nH]c(O)c1C(c1ccccn1)c1c(O)[nH]c(=S)[nH]c1=O | . | 1% | 16µM* | -29% | -29% | 0% | 2%[10.4 µM] | 13% | -2% | 11% | -5%
